Results filed as inconclusive are left out. Activity calls are given as the source filed them. The calls were made as follows, unless noted: active = hit-call score of the fitted dose curve at least 0.9, where 1 is the maximum; inactive = score below 0.9.

This is an account of results in PubChem BioAssay (EPA / NIEHS).

The nature of experiment [1]: UKN2_HCS_IMR90_cell_viability: Viability Assessment in the University of Konstanz (UKN) Leist Lab Neural Crest Cell Migration Assay in human induced IMR90 Pluripotent Stem Cells (UKN2) (AID 2284233).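 Also: viability of neural crest cells differentiated from IMR90 iPSC measured by calcein-AM fluorescence imaging; cells exposed to compound for 24 h after a 24 h migration phase.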 Put shortly: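 cMINC format, iPSC-derived neural crest (IMR90); 24 h migration (EGF/FGF, N2-S), then 24 h toxicant. Calcein-AM/H-33342 stain 30 min; fluorescence intensity by HCS; DMSO-normalised, bidirectional fitting.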

Experiment [2] is described as follows: CCTE_Mundy_HCI_hNP1_Casp3_7: CCTE's Caspase-Glo 3/7 Assay in human neuroprogenitor cells for Apoptosis, Mundy Lab (AID 2284240). Put shortly: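 Neuroepithelial-lineage stem cells from WA09 embryonic cells were treated with chemicals after 40–44 h of culture. Twenty-four hours later, caspase-3/7 activation was detected luminescently after a 30 min room-temperature reagent step, with DMSO as baseline.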

Experiment [3] in a line: CCTE_Mundy_HCI_Cortical_Synap_Neur_Matur_NeuronCount: CCTE's Synaptogenesis and Neurite Maturation Assay in rat cortical cells for Neuron Count, Mundy Lab (AID 2284242; active = hit-call score of the fitted dose curve at least 0.9, where 1 is the maximum;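 as to AC50: neuron number from Hoechst nuclei and MAP2 staining by high-content imaging; hits reduce neuron count versus DMSO baseline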). An outline of the steps: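 Cortical cells from rat are plated, treated with AraC at DIV 5, and exposed to test chemicals with a media change at DIV 7. At DIV 12 they are fixed and immunostained (MAP2, synaptophysin), and imaged neuron counts are compared against DMSO controls.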

Experiment [4] is described as follows: TAMU_PeakParms_SingleDonor1434_QT: Texas A&M University (TAMU) 1.5-hr Human Induced Pluripotent Stem Cell (iPSC)-derived Cardiomyocytes Calcium (Ca+2) Flux Assay for Cardiotoxicity: QT (decay-rise ratio) (AID 2284235; active = hit-call score of the fitted dose curve at least 0.9, where 1 is the maximum). An outline of the steps: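 Decay/rise ratio of calcium-flux fluorescence scored after 90 min exposure (37C) of donor 1434 iPSC cardiomyocytes to 0.2–100 uM (0.5% DMSO). Beat-cessation and severe-notch points removed; POD is EC05, a 5% rise over DMSO.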

The nature of experiment [5]: CCTE_Mundy_HCI_Cortical_NOG_NeuronCount: CCTE's Neurite Outgrowth Assay in rat cortical cells for Neuron Count, Mundy Lab (AID 2284236; active = hit-call score of the fitted dose curve at least 0.9, where 1 is the maximum;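 also: neurons counted by imaging betaIII-tubulin and Hoechst stained cortical cells; cells exposed to compound for about 48 hours before fixation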). Put shortly:
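Read-out: neuron number by high-content imaging of betaIII-tubulin (Alexa Fluor-488) and Hoechst-labelled rat primary cortical cells.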

A short description of experiment [6]: CCTE_Mundy_HCI_Cortical_NOG_BPCount: CCTE's Neurite Outgrowth Assay in rat cortical cells for Branch Point Count, Mundy Lab (AID 2284237).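 As to AC50: branch points counted about two days after chemical exposure.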 Put shortly: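 Measured 50.33 h after dosing, this morphology endpoint uses rat primary cortical cultures labelled for betaIII-tubulin. Branch points are quantified by high-content imaging, with DMSO as negative control and baseline.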

A short description of experiment [7]: CCTE_Mundy_HCI_hNP1_CellTiter: CCTE's Cell Titer-Glo 2 Assay in human neuroprogenitor cells for Viability, Mundy Lab (AID 2284241; active = hit-call score of the fitted dose curve at least 0.9, where 1 is the maximum). Put shortly:
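Measures ATP content in human neural progenitors derived from WA09 embryonic cells. Read-out at 26.5 hours after dosing, with DMSO serving as the negative control and baseline.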

Experiment [8] is described as follows: TAMU_HCS_1.5hr_SingleDonor1434_Cytotoxicity: Cytotoxicity Assessment using High-content Screening (HCS) Fluorescent Imaging for the Texas A&M University (TAMU) 1.5-hr Human Induced Pluripotent Stem Cell (iPSC)-derived Cardiotoxicity Assay (AID 2284234; active = hit-call score of the fitted dose curve at least 0.9, where 1 is the maximum). Put shortly:
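Nuclear counts from Hoechst 33342 imaging define cytotoxicity here, with EC10 (10% cell-count loss relative to DMSO) as point of departure. iPSC cardiomyocytes received 0.2-100 uM test chemical in 0.5% DMSO for 1.5 h at 37 C.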

Read-out in experiment [9]: Collagen I, COL1A1 (gene 1277)
The experiment is described as follows: BSK_MyoF_CollagenI: BioMAP Diversity Plus: MyoF Assay for Collagen I Biomarker Activity (AID 2284238). The settings on record: primary human lung fibroblasts. An outline of the steps: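 Collagen I levels measured by ELISA on human lung fibroblast cultures 24 h post-dosing, with curve fitting in the positive direction relative to DMSO; SRB staining of parallel wells marked cytotoxicity.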

Read-out in experiment [10]: Collagen III, COL3A1 (gene 1281)
Put plainly: BSK_MyoF_CollagenIII: BioMAP Diversity Plus: MyoF Assay for Collagen III Biomarker Activity (AID 2284239). The settings on record: primary human lung fibroblasts. An outline of the steps: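 Collagen III biomarker quantified by ELISA in human lung fibroblast cultures 24 h after dosing. Activity fitted in the positive direction against DMSO as baseline.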

Read-out in experiment [11]: Interleukin 17F (IL17F), IL17F (gene 112744)
Put plainly: BSK_BT_xIL17F: BioMAP Diversity Plus: BT Assay for Interleukin 17F (IL17F) Biomarker Activity (AID 2284243). As to conditions: primary human B cells with PBMC. An outline of the steps:
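Human B cells co-cultured with PBMC; secreted IL-17F quantified by LumineX xMAP 24 hours after chemical dosing. Activity fitted in the positive direction against DMSO negative control as baseline.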

Read-out in experiment [12]: Actin alpha 1 (ACTA1), ACTA1 (gene 58)
The experiment is described as follows: BSK_MyoF_ACTA1: BioMAP Diversity Plus: MyoF Assay for Actin alpha 1 (ACTA1) Biomarker Activity (AID 2284244). The settings on record: primary human lung fibroblasts. Put shortly: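 Cells were exposed to chemical for 24 h before a-SMA levels were quantified by ELISA in human lung fibroblasts. Increases were fitted against DMSO as negative control; parallel SRB staining (0.1% after 10% TCA fixation, 560 nm) assessed cytotoxicity.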

Read-out in experiment [13]: Interleukin 2 (IL2), IL2 (gene 3558)
The experiment is described as follows: BSK_BT_xIL2: BioMAP Diversity Plus: BT Assay for Interleukin 2 (IL2) Biomarker Activity (AID 2284245). As to conditions: primary human B cells with PBMC. An outline of the steps: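 The BT system combines human B cells with peripheral blood mononuclear cells. Twenty-four hours after chemical dosing, secreted IL-2 was measured with xMAP bead technology, and responses were analyzed as increases over DMSO controls.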

Read-out in experiment [14]: Basic fibroblast growth factor (bFGF), FGF2 (gene 2247)
Put plainly: BSK_MyoF_bFGF: BioMAP Diversity Plus: MyoF Assay for Basic fibroblast growth factor (bFGF) Biomarker Activity (AID 2284246). As to conditions: primary human lung fibroblasts. Put shortly: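 Chemicals are added to human lung fibroblast cultures and incubated 24 h. bFGF is then measured by ELISA, while parallel cultures receive SRB staining for total protein as a cytotoxicity check. Data are fitted upward against DMSO.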

Read-out in experiment [15]: Collagen IV, COL4A1 (gene 1282)
Put plainly: BSK_MyoF_CollagenIV: BioMAP Diversity Plus: MyoF Assay for Collagen IV Biomarker Activity (AID 2284247). The settings on record: primary human lung fibroblasts. An outline of the steps: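 Human lung fibroblast system, 24 h chemical exposure. Endpoint: Collagen IV by ELISA, upward fit vs DMSO.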

Read-out in experiment [16]: Plasminogen activator inhibitor-1 (PAI1), SERPINE1 (gene 5054)
Put plainly: BSK_MyoF_PAI1: BioMAP Diversity Plus: MyoF Assay for Plasminogen activator inhibitor-1 (PAI1) Biomarker Activity (AID 2284256).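 As to outcome: PAI-1 protein level measured by ELISA in fibroblast cultures; PAI-1 read 24 h after compound addition.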 The settings on record: primary human lung fibroblasts. An outline of the steps:
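Human lung fibroblasts (MyoF system) were exposed to test chemicals for 24 h, then PAI-1 was quantified by ELISA. Activity was fitted in the positive (signal-gain) direction relative to DMSO vehicle as baseline.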

Read-out in experiment [17]: Interleukin-8 (IL8), CXCL8 (gene 3576)
The experiment is described as follows: BSK_MyoF_IL8: BioMAP Diversity Plus: MyoF Assay for Interleukin-8 (IL8) Biomarker Activity (AID 2284261). As to conditions: primary human lung fibroblasts. An outline of the steps: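 IL-8 quantified by ELISA after 24 h compound exposure of primary human lung fibroblasts. SRB staining of parallel cultures flagged cytotoxicity; DMSO served as baseline.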

Read-out in experiment [18]: Decorin, DCN (gene 1634)
The experiment is described as follows: BSK_MyoF_Decorin: BioMAP Diversity Plus: MyoF Assay for Decorin Biomarker Activity (AID 2284265). As to conditions: primary human lung fibroblasts. An outline of the steps:
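Decorin protein was quantified by ELISA 24 h after chemical addition to primary human lung fibroblasts and analysed as increase over DMSO. Cytotoxicity was tracked in parallel cultures by SRB total-protein staining read at 560 nm.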

A short description of experiment [19]: BSK_MyoF_SRB: Viability Assessment in the BioMAP Diversity Plus: MyoF Assay (AID 2284267).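 Also: total protein by SRB absorbance in parallel cultures as cytotoxicity measure; cells assessed 24 h after compound addition.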 As to conditions: primary human lung fibroblasts. An outline of the steps: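 Confluent human lung fibroblasts were exposed to test chemicals for 24 h. Parallel wells were then fixed in 10% TCA, stained with 0.1% sulforhodamine B and measured at 560 nm. DMSO served as baseline for curve fitting.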

Read-out in experiment [20]: Matrix Metallopeptidase 1 (MMP1), MMP1 (gene 4312)
Put plainly: BSK_MyoF_MMP1: BioMAP Diversity Plus: MyoF Assay for Matrix Metallopeptidase 1 (MMP1) Biomarker Activity (AID 2284268). The settings on record: primary human lung fibroblasts. An outline of the steps: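 Human lung fibroblasts (MyoF system) exposed to chemical for 24 h in 96-well format; MMP1 biomarker quantified by ELISA, with activity fitted in the positive direction relative to DMSO baseline.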

As for `S=C([S-])NCCNC(=S)[S-].[Mn+2]`, the concentration at half-maximal activity (AC50) (in general, the concentration at which the activity in the assay is half-maximal) in experiment [1] is 16.1 µM (active). Further, the result in [2] and in experiment [3] was inactive.
On to `CC1(C)C(C=C(Cl)Cl)C1C(=O)OCc1cccc(Oc2ccccc2)c1` (centres undefined), for which the outcome in experiment [4], in experiment [2] and in experiment [7] was inactive. The concentration at half-maximal activity (AC50) in experiment [5] is 78.4 µM (active); in experiment [6], 84.5 µM (active); in experiment [3], 5.69 µM (active).
For `CC(=O)[C@H]1CC[C@H]2[C@@H]3CCC4=CC(=O)CC[C@]4(C)[C@H]3CC[C@]12C`, the call in [8] and in experiment [4] was inactive.
For `Cc1nn(C)c(Oc2ccccc2)c1C=NOCc1ccc(C(=O)OC(C)(C)C)cc1`, the AC50 in experiment [1] was 14 µM (active); in experiment [5], 0.327 µM (active); in experiment [6] it was 0.014 µM (active); in experiment [2], 8.5 µM (active); in [3], 0.00225 µM (active).
On to `c1ccc2[nH]c(-c3cscn3)nc2c1`, for which the result in experiment [8] and in experiment [4] was inactive.
As for `N#CSCSc1nc2ccccc2s1`, the AC50 in [9] is 5.73 µM (active); in experiment [10], 5.71 µM (active); in experiment [11] it was 4.93 µM (active); in [12], 4.21 µM (active); in experiment [13], 5.16 µM (active); in experiment [14] it was 10.6 µM (active). For the same compound, the AC50 in experiment [15] was 6.4 µM (active); in experiment [16], 7.79 µM (active); in [17], 11.2 µM (active); in experiment [18], 5.27 µM (active); in experiment [19] it was 5.55 µM (active); in [20], 3.63 µM (active).
Regarding `C#CCOC(=O)[C@@H](C)Oc1ccc(Oc2ncc(Cl)cc2F)cc1`, the compound was called inactive in [1], in experiment [5], in [6], in [2], in experiment [7] and in experiment [3].
Regarding `CSC(=O)c1cccc2nnsc12`, the outcome in [6], in experiment [2] and in [7] was inactive.
Consider `CCN(CC)C(=O)c1cccc(C)c1`, for which the outcome in [1], in experiment [5], in experiment [6], in [2], in experiment [7] and in [3] was inactive.
As for `CC(C)(c1ccc(O)cc1)c1ccc(O)cc1`, the outcome in experiment [8], in [4], in experiment [5] and in [3] was inactive.
For `S=C(S)NCCNC(=S)S.[Mn+2].[S-]C([S-])=NCCN=C([S-])[S-].[Zn+2]`, the compound was classed as inactive in experiment [6] and in experiment [2].
Turning to `CCC(C)OC(=O)N1CCCCC1CCO` (centres undefined), the result in experiment [9], in experiment [10], in experiment [11], in experiment [12], in experiment [13] and in experiment [14] was inactive. Further, the outcome in [15], in [16], in experiment [17], in experiment [18], in experiment [19] and in experiment [20] was inactive.
On to `O=C(O)c1ccccc1`, for which the outcome in [4], in experiment [5], in experiment [6], in experiment [2] and in [7] was inactive.
With `COCCO`, the call in experiment [8], in [9], in [10], in experiment [11], in [12] and in experiment [13] was inactive. In addition, the outcome in experiment [14], in experiment [15], in experiment [16], in experiment [17], in experiment [18] and in experiment [19] was inactive. Moreover, the outcome in experiment [20] was inactive.
Turning to `CCCN(CCC)C(=O)SCC`, the result in [1], in experiment [2] and in experiment [7] was inactive.
